Where two headings read alike, the source gives them in different places. The whole screen tested about 13,000 compounds, of which about 3,200 (25%) showed an effect of 50% or more. This is one part of the list.
Test system: P. falciparum stage V gametocytes
Parameters: BacTiter-Glo ATP luminescence viability of purified stage V gametocytes in 384-well plates, per cent inhibition versus DMSO
Details: 48 h, 5 µM, inhibitor

SMILES	% Inhibition	% Inhibition (% Inhibition)
CCN(CC)CCN(Cc1ccc(-c2ccc(C(F)(F)F)cc2)cc1)C(=O)Cn1cc(CCCc2cccc(F)c2F)c(=O)c2ccccc21 [TCMDC-141331]	81.22%	
COc1ccc2nccc(N3CCCN(CCNS(=O)(=O)c4ccc5c(c4)NC(=O)CS5)CC3)c2n1 [TCMDC-134651]	20.86%	
Cc1ccc(Cl)c2sc(N3CCN(C(=O)c4ccc([N+](=O)[O-])o4)CC3)nc12 [TCMDC-124311]	95.54%	
O=C(O)C(F)(F)F.c1cncc(CCNCc2ccc(-c3cccc(-c4nc5ccccc5[nH]4)c3)cc2)c1 [TCMDC-132554]	4.222%	
CC(C)n1cc2c(ccc3nc(N)nc(N)c32)n1 [TCMDC-137865]	-36.93%	
O=C(Nc1ccc(-c2cccc(-c3nc4ccc(C(F)(F)F)cc4[nH]3)c2)cc1)Nc1ccc(Cl)c(Cl)c1 [TCMDC-133278]	-24.62%	
CN1CCCN(Cc2cccc(-c3cccc(NC(=O)c4cccc(C#N)c4)c3)c2)CC1 [TCMDC-132661]	20.56%	
c1ccc2oc(-c3cc4ccncc4cc3OC3CCNCC3)cc2c1 [TCMDC-134160]	92.38%	
CCNC(=O)Nc1ccc(N(C)c2ccnc(Nc3ccc(CS(C)(=O)=O)cc3)n2)cc1 [TCMDC-138759]	-39.6%	
COc1ccc(S(=O)(=O)NCCCC2CCN(CCCCCNC(=O)C=Cc3ccc(Cl)c(Cl)c3)CC2)cc1 [TCMDC-139587]	105.9%	
CCN(CC)CCON=Cc1cc(C)c2[nH]c3ccc(OCc4ccccc4)cc3c2c1C [TCMDC-132058]	-17.27%	
O=S(=O)(c1ccc(OCc2ccc(Cl)cc2)cc1)c1cc2c(c(-c3ccc(F)cc3)c1)CCN(CC1CC1)CC2 [TCMDC-135736]	93.21%	
Cc1[nH]c2ccc(NS(C)(=O)=O)cc2c1C1CCN(CCC2CCN(C(=O)/C=C/c3ccc(Cl)c(Cl)c3)CC2)CC1 [TCMDC-140126]	-29.87%	
CC(C)(O)CC(C)(C)c1cc(Cl)ccc1O [TCMDC-131708]	-16.74%	
CCCCNC(=O)[C@H](CC1CCCCC1)NC(=O)c1ccc(O)c(-c2cccc(C(F)(F)F)c2)c1 [TCMDC-140812]	31.87%	
CC1(C)N=C(N)N=C(N)N1OCc1cccc(Cl)c1Cl [TCMDC-131612]	37.87%	
O=C(CCc1cccnc1)Nc1cccc(-c2ccc(-c3nc4cc(C(F)(F)F)ccc4[nH]3)s2)c1 [TCMDC-132147]	0.1764%	
c1ccc(Oc2ccc(Nc3ccnc4cc(-c5cccc(CNCCN6CCOCC6)c5)ccc34)cc2)cc1 [TCMDC-138474]	52.49%	
COc1ccc(CCNc2nc(SCc3ccccc3Cl)nc3ccccc23)cc1OC [TCMDC-125569]	33.86%	
COc1ccc2nc(C)cc(Nc3ccc(Oc4ccc(Cl)c5ccccc45)c(Cl)c3)c2c1 [TCMDC-123856]	5.816%	
CN(C)CCOc1ccc2c(=O)cc(CCc3cccc(F)c3F)n(CC(=O)N(C)Cc3ccc(-c4ccc(C(F)(F)F)cc4)cc3)c2c1 [TCMDC-141375]	124.4%	
Cc1cc(C)c(S(=O)(=O)N2CCCCC(c3cccc(C(F)(F)F)c3)=N2)c(C)c1 [TCMDC-134550]	-57.26%	
c1ccc(CN2CCC(NCc3ccccc3-c3cccc(CNCc4ccc5c(c4)OCO5)c3)CC2)cc1 [TCMDC-140474]	47.21%	

SMILES	% Inhibition	% Inhibition (% Inhibition)
COc1ccc2nccc([C@@H](O)CN3CCC(NC(=O)C(c4ccccc4C)N4CCC(Cc5ccccc5)CC4)CC3)c2c1 (stereo partly drawn) [TCMDC-141102]	2.818%	
CCN(CC)CCN(Cc1ccc(-c2ccc(C(F)(F)F)cc2)cc1)C(=O)Cn1c(CCc2cccc(F)c2F)c(C)c(=O)c2ccccc21 [TCMDC-141313]	76.85%	
CCN(CC)S(=O)(=O)c1ccc(C=CC(=O)Nc2cc(Cl)ccc2N2CCOCC2)cc1 [TCMDC-125117]	28.22%	
Fc1cc(Cl)ccc1Nc1ccnc2cc(I)ccc12 [TCMDC-138376]	-32.49%	
CC(=O)Nc1sc(C)c(C)c1CN1CCc2ccccc2C1 [TCMDC-124498]	-41.39%	
CC(C)CNc1nc(N)nc2ccc3c(ccn3CC(C)C)c12 [TCMDC-137731]	87.39%	
Cc1ccc(C(C)C)cc1CON1C(N)=NC(N)=NC1(C)C [TCMDC-131323]	26.53%	
CC(CN1CCN(C)CC1)C(=O)Nc1cccc(-c2cccc(-c3nc4ccc(F)cc4[nH]3)c2)c1 (stereo not drawn) [TCMDC-137145]	48.07%	
NC1CCCN(Cc2ccc(-c3ccc(-c4nc5ccc(F)cc5[nH]4)s3)cc2)C1 (stereo not drawn) [TCMDC-133856]	57.48%	
O=C(OCc1ccccc1)N1CCc2c([nH]c3ccccc23)C1CCC(F)(F)F (stereo not drawn) [TCMDC-134555]	-59.21%	
COc1ccc2nccc(NCC3(O)CCC(NCc4ccc5c(n4)NC(=O)CS5)CC3)c2n1 (stereo not drawn) [TCMDC-134313]	46.62%	
Cc1nc2ccc(NC(=O)c3cc(S(=O)(=O)N(C)C)ccc3Cl)cc2s1 [TCMDC-124375]	38.91%	
Nc1ncc(-c2ccccc2)cc1/C=C/c1cccnc1 [TCMDC-135534]	59.51%	
Cc1cc(N[C@@H](Cc2ccccc2)C(=O)NCCc2ccccc2)nc(NCC2CCCCC2)n1 [TCMDC-134934]	-20.83%	
Cc1cccc2nc(-c3ccc(-c4ccc(CNCc5cnn(-c6ccccc6)n5)cc4)s3)[nH]c12.O=C(O)C(F)(F)F [TCMDC-132967]	11.48%	
CCCCCCC(C)c1cc(O)c2c(c1)OC(C)(C)C=C2c1ccncc1 (stereo not drawn) [TCMDC-131636]	-3.085%	
CCn1c(-c2nonc2N)nc2c(-c3cccc(NC(=O)Nc4ccccc4Cl)c3)ncc(OCCCN)c21 [TCMDC-136192]	107.4%	
CC(C)CCN(Cc1cncn1Cc1ccccc1F)C(=O)c1cncc(-c2ccccc2)c1 [TCMDC-132470]	20.84%	
COc1ccc(Nc2ncc3c(-c4cccc(NC(=O)Cc5cccnc5)c4)c[nH]c3n2)cc1OC [TCMDC-135285]	-50.17%	
O=C(NCCN1CCCC1)c1ccc(-c2ccc(-c3nc4cc(C(F)(F)F)ccc4[nH]3)s2)cc1 [TCMDC-132315]	12.27%	
O=S(=O)(NCCN1CCCC1)c1ccc(-c2cccc(CNCc3ccsc3)c2)s1 [TCMDC-132274]	102.4%	
O=C(Nc1ccc(OC2CCN(Cc3ccc(F)cc3)C2)cc1)c1ccco1 (stereo not drawn) [TCMDC-133758]	44.14%	
Fc1ccc(Nc2ccnc3cc(-c4ccc(CNCCN5CCOCC5)o4)ccc23)c(Cl)c1 [TCMDC-138451]	28.52%	

SMILES	% Inhibition	% Inhibition (% Inhibition)
Cc1ccc(Oc2ccc(NC(=O)CNc3ccccc3N3CCCC3=O)cc2)cc1 [TCMDC-125245]	-23.96%	
Cc1cccc(OCC2CCN(c3ncc(C(=O)NC4CC4)cc3Cl)CC2)c1 [TCMDC-134058]	0.6256%	
O=C(NC(c1ccccc1)c1ccc2cccnc2c1O)c1ccccc1 (stereo not drawn) [TCMDC-123701]	103.7%	
O=c1cc(NCCCCNCc2cccc(Cl)c2)[nH]c2ccccc12 [TCMDC-139311]	-48.31%	
O=C(NC1CCC(CCN2CCc3ccc(-c4cnccn4)cc3CC2)CC1)c1cccc(-n2cccn2)c1 (stereo not drawn) [TCMDC-140329]	67.17%	
NC(=O)c1cccc(Nc2nccc(Nc3ccc(Oc4c(Cl)cccc4Cl)c(Cl)c3)n2)c1 [TCMDC-138594]	-30.34%	
CCc1cc(OC)ccc1C1CCN(CCCCNC(=O)c2ccc(NC(=O)c3ccc(Cl)cc3)cc2)CC1 [TCMDC-138360]	-6.372%	
CCOc1cc(C(=O)NC2CCN(Cc3ccccc3)CC2)ccc1-c1nc2cc(Cl)c(F)cc2[nH]1 [TCMDC-140096]	-27.97%	
COc1ccc2nccc([C@@H](O)CN3CCC(NC(=O)/C=C/c4cc(F)cc(NC(C)=O)c4)CC3)c2c1 [TCMDC-141030]	-4.964%	
Cc1noc(-c2ccc(NC[C@@H](C)NC[C@H](O)c3cccc(Cl)c3)cc2)n1 [TCMDC-132027]	14.57%	
O=C(CC1CCCC1)N(Cc1ccc(-c2ccc(CNC3Cc4ccccc4C3)cc2)cc1)CC1CCCCN1 (stereo not drawn) [TCMDC-141446]	118.1%	
Cc1[nH]c2c(NCc3ccc(F)cc3)nccc2c1C [TCMDC-132310]	15.19%	
CCC1CN2CCc3c([nH]c4ccccc34)[C@@H]2C[C@@H]1CC1NCCc2cc(OC)c(OC)cc21 (stereo partly drawn) [TCMDC-142008]		-47.66%
O=C(Cn1c(CCc2cccc(F)c2F)nc(=O)c2ccccc21)N(CCN1CCCCC1)Cc1ccc(-c2ccc(C(F)(F)F)cc2)cc1 [TCMDC-141088]	27.65%	
Clc1ccc2nccc(N3CCC(CN4CCC(c5c[nH]c6ccccc56)CC4)CC3)c2c1 [TCMDC-134281]	0.1691%	
COc1ccc(-c2cccc(NC(=O)c3cccc(Cl)c3)c2)cc1CN(C)CCN(C)C [TCMDC-132616]	105.4%	
COc1cc(C=CC(=O)N2CCN(Cc3cccc(C)c3)CC2)ccc1OCc1c(C)noc1C [TCMDC-125249]	23.84%	
Nc1ncc(-c2cccc(CCN3CCOCC3)c2)cc1-c1nc2ccc(Br)cc2[nH]1 [TCMDC-133135]	15.3%	
CCc1nc(N)nc(N)c1-c1ccc(F)c(F)c1 [TCMDC-137370]	12.31%	
CCN(CC)CC#Cc1ccc2[nH]c(C)c(Cl)c(=O)c2c1 [TCMDC-136162]	0.7622%	
COc1cc(Nc2ccnc3cc(-c4ccncc4)ccc23)cc(OC)c1OC [TCMDC-138293]	-25.86%	
Cc1ccc2nc(C)n(C3CCN(C(=O)C4(c5ccccc5)CC4)CC3)c2c1 [TCMDC-124796]	44.07%	
COc1ccc2ncc(Cl)c(CCN3C[C@H](CNCc4ccc5c(n4)NC(=O)CS5)[C@H](O)C3)c2n1 [TCMDC-136241]	10.16%	
